{"source": "paper PMC9911399", "about": "“Two distinct binding modes provide the RNA-binding protein RbFox with extraordinary sequence specificity”", "binders": {"B1": {"name": "AUGCCGC (DNA:RNA)", "RNA": "GGGAGACCGGAAUUCAGAUUGUCCAUGCCGCUUAAAUCCCGUCGUAGCCACCA", "DNA 1": "CAATCTGAATTCCGGTCTCCC", "DNA 2": "TGGTGGCTACGACGGGATT"}, "B2": {"name": "ACACGGC (DNA:RNA)", "RNA": "B1 RNA with U26C, G27A, C29G", "DNA 1": "CAATCTGAATTCCGGTCTCCC", "DNA 2": "TGGTGGCTACGACGGGATT"}, "B3": {"name": "UUUUCCC (DNA:RNA)", "RNA": "B1 RNA with A25U, G27U, C28U, G30C", "DNA 1": "CAATCTGAATTCCGGTCTCCC", "DNA 2": "TGGTGGCTACGACGGGATT"}, "B4": {"name": "GGGACUG (DNA:RNA)", "RNA": "B1 RNA with A25G, U26G, C28A, G30U, C31G", "DNA 1": "CAATCTGAATTCCGGTCTCCC", "DNA 2": "TGGTGGCTACGACGGGATT"}, "B5": {"name": "UCCAGUU (DNA:RNA)", "RNA": "GGGAGACCGGAAUUCAGAUUGUCCUCCAGUUUUAAAUCCCGUCGUAGCCACCA", "DNA 1": "CAATCTGAATTCCGGTCTCCC", "DNA 2": "TGGTGGCTACGACGGGATT"}, "B6": {"name": "CGAUCAG (DNA:RNA)", "RNA": "B1 RNA with A25C, U26G, G27A, C28U, G30A, C31G", "DNA 1": "CAATCTGAATTCCGGTCTCCC", "DNA 2": "TGGTGGCTACGACGGGATT"}, "B7": {"name": "AUUGUAA (DNA:RNA)", "RNA": "B1 RNA with G27U, C28G, C29U, G30A, C31A", "DNA 1": "CAATCTGAATTCCGGTCTCCC", "DNA 2": "TGGTGGCTACGACGGGATT"}, "B8": {"name": "UUUGUUC (DNA:RNA)", "RNA": "B1 RNA with A25U, G27U, C28G, C29U, G30U", "DNA 1": "CAATCTGAATTCCGGTCTCCC", "DNA 2": "TGGTGGCTACGACGGGATT"}, "B9": {"name": "GCGCGAC (DNA:RNA)", "RNA": "B1 RNA with A25G, U26C, C29G, G30A", "DNA 1": "CAATCTGAATTCCGGTCTCCC", "DNA 2": "TGGTGGCTACGACGGGATT"}, "B10": {"name": "UUAAGCC (DNA:RNA)", "RNA": "B5 RNA with C26U, C27A, U30C, U31C", "DNA 1": "CAATCTGAATTCCGGTCTCCC", "DNA 2": "TGGTGGCTACGACGGGATT"}, "B11": {"name": "CCCGAUC (DNA:RNA)", "RNA": "B5 RNA with U25C, A28G, G29A, U31C", "DNA 1": "CAATCTGAATTCCGGTCTCCC", "DNA 2": "TGGTGGCTACGACGGGATT"}, "B12": {"name": "CUUCGGU (DNA:RNA)", "RNA": "B1 RNA with A25C, G27U, C29G, C31U", "DNA 1": "CAATCTGAATTCCGGTCTCCC", "DNA 2": "TGGTGGCTACGACGGGATT"}, "B13": {"name": "AAGGCAA (DNA:RNA)", "RNA": "B1 RNA with U26A, C28G, G30A, C31A", "DNA 1": "CAATCTGAATTCCGGTCTCCC", "DNA 2": "TGGTGGCTACGACGGGATT"}, "B14": {"name": "AGAUUGC (DNA:RNA)", "RNA": "B1 RNA with U26G, G27A, C28U, C29U", "DNA 1": "CAATCTGAATTCCGGTCTCCC", "DNA 2": "TGGTGGCTACGACGGGATT"}, "B15": {"name": "AAAAUGC (DNA:RNA)", "RNA": "B1 RNA with U26A, G27A, C28A, C29U", "DNA 1": "CAATCTGAATTCCGGTCTCCC", "DNA 2": "TGGTGGCTACGACGGGATT"}, "B16": {"name": "AGAAUGC (DNA:RNA)", "RNA": "B1 RNA with U26G, G27A, C28A, C29U", "DNA 1": "CAATCTGAATTCCGGTCTCCC", "DNA 2": "TGGTGGCTACGACGGGATT"}, "B17": {"name": "UGAUUGA (DNA:RNA)", "RNA": "B1 RNA with A25U, U26G, G27A, C28U, C29U, C31A", "DNA 1": "CAATCTGAATTCCGGTCTCCC", "DNA 2": "TGGTGGCTACGACGGGATT"}, "B18": {"name": "UGAAUGA (DNA:RNA)", "RNA": "B5 RNA with C26G, C27A, G29U, U30G, U31A", "DNA 1": "CAATCTGAATTCCGGTCTCCC", "DNA 2": "TGGTGGCTACGACGGGATT"}, "B19": {"name": "UGAUGAA (DNA:RNA)", "RNA": "B5 RNA with C26G, C27A, A28U, U30A, U31A", "DNA 1": "CAATCTGAATTCCGGTCTCCC", "DNA 2": "TGGTGGCTACGACGGGATT"}, "B20": {"name": "UCGUUCG (DNA:RNA)", "RNA": "B5 RNA with C27G, A28U, G29U, U30C, U31G", "DNA 1": "CAATCTGAATTCCGGTCTCCC", "DNA 2": "TGGTGGCTACGACGGGATT"}}, "note": "Residue numbers refer to the chain shown, from its start. In all, about 16,000 sequences were measured (“ka relative to ugcaugu”: median about 0.096, highest 2% from about 0.35 on). The full list was thinned out, with the highest values kept by preference.", "data": [{"target": "T1, RBFOX1 RRM RbFoxmut (Fox-RRM*) (Homo sapiens, UniProt Q9NWB1 109-208, R118D;E147R;N151S;E152T)", "T1 sequence": "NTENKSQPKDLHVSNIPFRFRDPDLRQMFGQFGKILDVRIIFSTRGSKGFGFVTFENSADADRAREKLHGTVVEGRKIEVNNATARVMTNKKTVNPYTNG", "assay": "EMSA; HiTS-Eq, 1 nM pool, 10 min; buffer printed only for the single-RNA assays: 10 mM Tris pH 7.5, 150 mM NaCl, 3.4 mM EDTA, 0.001% NP-40, 30 C", "conditions": "tags: His6 N-terminal (pET28a); label: 5' 32P", "procedure,_shortened": "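Purified wild-type or mutant RbFox RRM at increasing concentrations was equilibrated with 1 nM of 5′-radiolabelled RNA carrying 7 randomized nucleotides for 10 min in 50 µL. Unbound RNA was separated by 8% native PAGE and sequenced. Relative association constants came from read-count changes of each RNA species compared with the control reaction, normalised to the cognate motif.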", "values": [{"binder": "B1", "binding signal": "0.11 KA relative to UGCAUGU"}, {"binder": "B2", "binding signal": "0.115 KA relative to UGCAUGU"}, {"binder": "B3", "binding signal": "0.0312 KA relative to UGCAUGU"}, {"binder": "B4", "binding signal": "0.266 KA relative to UGCAUGU"}, {"binder": "B5", "binding signal": "0.0717 KA relative to UGCAUGU"}, {"binder": "B6", "binding signal": "0.0789 KA relative to UGCAUGU"}, {"binder": "B7", "binding signal": "0.154 KA relative to UGCAUGU"}, {"binder": "B8", "binding signal": "0.0935 KA relative to UGCAUGU"}, {"binder": "B9", "binding signal": "0.0897 KA relative to UGCAUGU"}, {"binder": "B10", "binding signal": "0.106 KA relative to UGCAUGU"}, {"binder": "B11", "binding signal": "0.0576 KA relative to UGCAUGU"}, {"binder": "B12", "binding signal": "0.095 KA relative to UGCAUGU"}, {"binder": "B13", "binding signal": "0.061 KA relative to UGCAUGU"}, {"binder": "B14", "binding signal": "0.14 KA relative to UGCAUGU"}, {"binder": "B15", "binding signal": "0.0633 KA relative to UGCAUGU"}, {"binder": "B16", "binding signal": "0.408 KA relative to UGCAUGU"}, {"binder": "B17", "binding signal": "0.209 KA relative to UGCAUGU"}, {"binder": "B18", "binding signal": "0.46 KA relative to UGCAUGU"}, {"binder": "B19", "binding signal": "0.122 KA relative to UGCAUGU"}, {"binder": "B20", "binding signal": "0.218 KA relative to UGCAUGU"}]}]}
